Experiment [1] can be described thus: qHTS assay to identify aromatase inhibitors - cell viability counter screen (AID 743084;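 note: cells stimulated with testosterone during compound exposure; nearly all actives have a fitted effect of over 55% in size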; note: potency is the fitted concentration of half-maximal effect). (In general: In qHTS, concentration-response curves come from the screen itself.)
The target in experiment [2] is Aryl hydrocarbon receptor (Homo sapiens) (UniProt P35869). Description: qHTS assay to identify small molecule that activate the aryl hydrocarbon receptor (AhR) signaling pathway (AID 743085).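 For activation: HG2L7.5c1 human HepG2 liver cells with stably integrated DRE-driven firefly reporter; series mostly up to about 70 µM.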 Note: nearly all actives have a fitted effect of over 15% in size. Note: potency is the fitted concentration of half-maximal effect. An outline of the steps:
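HepG2 cells (HG2L7.5c1) stably carrying a firefly luciferase reporter driven by 20 dioxin responsive elements were exposed to compound for 24 h at 37C after a 5 h settling period; luminescence rise (ONE-Glo) indicated activation.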

Experiment [3] is described as follows: qHTS assay to identify small molecule that activate the aryl hydrocarbon receptor (AhR) signaling pathway - cell viability counter screen (AID 743086).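 Note: HepG2 liver cells carrying the AhR DRE luciferase reporter; series mostly up to about 70 µM; nearly all actives have a fitted effect of over 45% in size.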 In outline: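 HepG2-AhR-luc (HG2L7.5c1) cells, 4000/well, treated 24 h at 37 C with compound; viability measured as CellTiter-Fluor fluorescence after 30 min in the same wells as the luciferase read.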
In experiment [4] the target is Peroxisome proliferator-activated receptor gamma (Homo sapiens) (UniProt P37231). Nature of the experiment: qHTS assay to identify small molecule agonists of the peroxisome proliferator-activated receptor gamma (PPARg) signaling pathway (AID 743094; active = well fitted activation curve with a large enough effect in the signal ratio in the repeat runs, not every such curve was filed as active; the % refers to the signal ratio). In outline: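 Agonist activity was taken from a beta-lactamase reporter (FRET substrate, 1 h at room temperature) in HEK293H cells carrying a PPARg UAS-bla construct. Compounds in DMSO were incubated 17 h at 37C after a 5 h cell pre-incubation.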

Experiment [5] in a line: qHTS assay to identify small molecule antagonists of the peroxisome proliferator-activated receptor gamma (PPARg) signaling pathway - cell viability counter screen (AID 743194). Note: nearly all actives have a fitted effect of over 55% in size. In outline: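 Cytotoxicity counter screen in PPARg-bla HEK293H cells, same wells as reporter assay. Compounds plus 50 nM rosiglitazone (final) for 17 h at 37 C, then viability read by CellTiter-Glo luminescence.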

Experiment [6] in a line: qHTS assay for small molecule agonists of the antioxidant response element (ARE) signaling pathway (AID 743202; active = well fitted activation curve with a large enough effect in the signal ratio in the repeat runs, not every such curve was filed as active; the % refers to the signal ratio; note: potency is the fitted concentration of half-maximal effect). An outline of the steps:
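HepG2 ARE-bla reporter line, 2,000 cells/well; 5 h preincubation 37 C/5% CO2; compound (DMSO) 16 h 37 C; B/G FRET substrate 2 h RT; fluorescence intensity.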

Experiment [7] is described as follows: qHTS assay for small molecule agonists of the antioxidant response element (ARE) signaling pathway - cell viability counter screen (AID 743203; calls by dose curve; note: nearly all actives have a fitted effect of over 55% in size). In outline:
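Viability counter screen: CellTiter-Glo luminescence, read after 30 min at room temperature, in ARE-bla HepG2 wells. Compound exposure lasted 16 h at 37C/5% CO2, following a 5 h pre-incubation of the cells after plating.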

Experiment [8] in a line: qHTS assay for small molecule activators of the heat shock response signaling pathway - cell viability counter screen (AID 743209). Note: nearly all actives have a fitted effect of over 50% in size. An outline of the steps:
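Cytotoxicity counter screen run in the same wells as the heat-shock bla reporter assay: HeLa HSE-bla cells, 5 h compound exposure at 37 C, viability read by CellTiter-Glo luminescence.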

Experiment [9] is described as follows: qHTS assay to identify small molecule agonists of the peroxisome proliferator-activated receptor delta (PPARd) signaling pathway - cell viability counter screen (AID 743211). Note: nearly all actives have a fitted effect of over 55% in size. An outline of the steps:
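PPARd-bla HEK293H cells (UAS-beta-lactamase reporter) were treated with compounds for 17 h at 37 C. Viability was then read in the same wells by CellTiter-Glo luminescence after 30 min at room temperature.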

Experiment [10] deals with Peroxisome proliferator-activated receptor delta (Homo sapiens) (UniProt Q03181). Nature of the experiment: qHTS assay to identify small molecule agonists of the peroxisome proliferator-activated receptor delta (PPARd) signaling pathway (AID 743212; calls by dose curve). An outline of the steps:
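Read-out: beta-lactamase FRET fluorescence after 2 h room-temperature incubation with LiveBLAzer B/G substrate. Cells were HEK293H carrying a UAS-bla reporter for PPARd, treated at 37 C with DMSO-dissolved compounds.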

Experiment [11] in a line: qHTS assay to identify small molecule antagonists of the peroxisome proliferator-activated receptor delta (PPARd) signaling pathway - cell viability counter screen (AID 743213). Note: nearly all actives have a fitted effect of over 50% in size. An outline of the steps:
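Same-well viability: cells pre-incubated 5 h, dosed with compound plus 300 nM L165041, kept 17 h at 37 C, FRET substrate 2 h RT, then CellTiter-Glo 30 min RT and luminescence.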

Experiment [12] addresses Peroxisome proliferator-activated receptor delta (Homo sapiens) (UniProt Q03181). Description: qHTS assay to identify small molecule antagonists of the peroxisome proliferator-activated receptor delta (PPARd) signaling pathway (AID 743215; active = well fitted inhibition curve with a large enough effect in the signal ratio in the repeat runs, not every such curve was filed as active; the % refers to the signal ratio;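 note: cells stimulated with agonist L165041 at 300 nM final during compound exposure; series mostly up to about 62 µM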). In outline: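 Agonist L165041 (300 nM final) added with compound to PPARd-bla HEK293H UAS-bla reporter cells; 17 h incubation at 37 C. Read-out: LiveBLAzer FRET substrate, 2 h at room temperature, fluorescence intensity.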

Experiment [13] can be described thus: qHTS assay to identify small molecule agonists of the farnesoid-X-receptor (FXR) signaling pathway - cell viability counter screen (AID 743218). Note: nearly all actives have a fitted effect of over 45% in size. An outline of the steps: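 Viability counter screen in the same wells: CellTiter-Glo luminescence, 30 min room-temperature incubation, measured after the beta-lactamase read. Cells were GeneBLAzer FXR-UAS-bla HEK 293T, compound-treated 16 h at 37C.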

The nature of experiment [14]: qHTS assay to identify small molecule antagonists of the farnesoid-X-receptor (FXR) signaling pathway - cell viability counter screen (AID 743221; active = well fitted cell-killing curve with a large enough effect in the repeat runs, not every such curve was filed as active; note: nearly all actives have a fitted effect of over 50% in size). An outline of the steps: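 FXR-UAS-bla HEK 293T cells were treated with test compounds plus chenodeoxycholic acid (50 uM final) for 16 h at 37 C. Cell viability in the same wells was then read as CellTiter-Glo luminescence after 30 min at room temperature.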

Experiment [15] addresses Vitamin D3 receptor (Homo sapiens) (UniProt P11473). Description: qHTS assay to identify small molecule agonists of the vitamin D receptor (VDR) signaling pathway (AID 743222; calls by dose curve). In outline: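 Agonist mode, beta-lactamase reporter: fluorescence from LiveBLAzer B/G FRET substrate (2 h, room temperature) read after 16 h compound treatment at 37 C of VDR-bla cells, which were pre-incubated 4 h after seeding.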

Experiment [16] shares this target. Description: qHTS assay to identify small molecule antagonists of the vitamin D receptor (VDR) signaling pathway (AID 743223; active = well fitted inhibition curve with a large enough effect in the signal ratio in the repeat runs, not every such curve was filed as active; the % refers to the signal ratio). An outline of the steps: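 VDR-bla cells were plated, incubated 4 h at 37C, then given compound and 1alpha,25-dihydroxyvitamin D3 (3 nM final). After 16 h at 37C, LiveBLAzer B/G FRET substrate was added for 2 h at room temperature and fluorescence read.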

Experiment [17] concerns the target Peroxisome proliferator-activated receptor gamma (Homo sapiens) (UniProt P37231). Description: qHTS assay to identify small molecule antagonists of the peroxisome proliferator-activated receptor gamma (PPARg) signaling pathway (AID 743191; calls by dose curve; note: series mostly up to about 63 µM; nearly all actives have a fitted effect of over 30% in size). An outline of the steps: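 GeneBLAzer PPARg UAS-bla HEK293H cells, 5 h post-plating, exposed to compounds 17 h at 37C. LiveBLAzer B/G FRET substrate added for 1 h at room temperature; beta-lactamase reporter read by fluorescence intensity.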

Experiment [18] can be described thus: qHTS assay for small molecule activators of the heat shock response signaling pathway (AID 743210; active = well fitted activation curve with a large enough effect in the signal ratio in the repeat runs, with a control signal flat, not every such curve was filed as active; the % refers to the signal ratio; note: series mostly up to about 63 µM). In outline: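 Beta-lactamase reporter read-out: FRET substrate fluorescence after 2.5 h at RT, following 5 h compound treatment at 37 C of HeLa cells carrying HSE-driven bla reporter; quantitative HTS format.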
The target in experiment [19] is Bile acid receptor (Homo sapiens) (UniProt Q96RI1). Nature of the experiment: qHTS assay to identify small molecule antagonists of the farnesoid-X-receptor (FXR) signaling pathway (AID 743217; active = well fitted inhibition curve with a large enough effect in the signal ratio in the repeat runs, not every such curve was filed as active; the % refers to the signal ratio). In outline:
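Antagonist mode: chenodeoxycholic acid at 50 uM final stimulates a UAS-driven beta-lactamase reporter in HEK 293T FXR-bla cells during 16 h, 37C compound exposure. Read-out is FRET substrate fluorescence after 2 h at room temperature.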

Experiment [20] shares this target. Description: qHTS assay to identify small molecule agonists of the farnesoid-X-receptor (FXR) signaling pathway (AID 743220; active = well fitted activation curve with a large enough effect in the signal ratio in the repeat runs, not every such curve was filed as active; the % refers to the signal ratio). An outline of the steps:
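FXR-UAS-bla HEK 293T cells carrying a UAS-driven beta-lactamase reporter were plated for 5 h at 37C/5% CO2, then exposed to DMSO-dissolved Tox21 10K compounds for 16 h at 37C. A LiveBLAzer B/G FRET substrate was loaded for 2 h at room temperature before fluorescence reading.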

Where “and” joins values, the source holds several entries; their conditions need not be identical. Identical values can stand only once. Records with an inconclusive call do not appear. Some structures have more than one record in an assay (separate samples or runs), and their calls can disagree. Calls of active or inactive are those of the source. Unless noted, calls come from the whole dose curve; as a rule, active = well fitted curve in the direction sought with a large enough effect in the repeat runs; inconclusive = weak or mixed curves; inactive = no such curve, though single readings can be large; an effect the other way counts as inactive or inconclusive.

Experimental findings from PubChem BioAssay (Tox21) are described below.

Sequence of Vitamin D3 receptor (Homo sapiens) (P11473 whole entry, looked up): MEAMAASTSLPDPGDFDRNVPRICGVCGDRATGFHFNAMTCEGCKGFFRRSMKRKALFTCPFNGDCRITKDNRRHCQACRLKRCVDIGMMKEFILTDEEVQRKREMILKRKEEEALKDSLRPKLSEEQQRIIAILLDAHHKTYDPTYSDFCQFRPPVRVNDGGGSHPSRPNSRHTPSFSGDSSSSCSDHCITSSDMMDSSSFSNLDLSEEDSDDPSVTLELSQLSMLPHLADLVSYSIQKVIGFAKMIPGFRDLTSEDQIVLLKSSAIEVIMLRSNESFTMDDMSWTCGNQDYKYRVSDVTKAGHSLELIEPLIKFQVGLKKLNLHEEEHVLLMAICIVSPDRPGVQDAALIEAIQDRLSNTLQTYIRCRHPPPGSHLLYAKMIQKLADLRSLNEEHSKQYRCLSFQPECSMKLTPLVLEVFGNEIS
Sequence of Aryl hydrocarbon receptor (Homo sapiens) (P35869 whole entry, looked up): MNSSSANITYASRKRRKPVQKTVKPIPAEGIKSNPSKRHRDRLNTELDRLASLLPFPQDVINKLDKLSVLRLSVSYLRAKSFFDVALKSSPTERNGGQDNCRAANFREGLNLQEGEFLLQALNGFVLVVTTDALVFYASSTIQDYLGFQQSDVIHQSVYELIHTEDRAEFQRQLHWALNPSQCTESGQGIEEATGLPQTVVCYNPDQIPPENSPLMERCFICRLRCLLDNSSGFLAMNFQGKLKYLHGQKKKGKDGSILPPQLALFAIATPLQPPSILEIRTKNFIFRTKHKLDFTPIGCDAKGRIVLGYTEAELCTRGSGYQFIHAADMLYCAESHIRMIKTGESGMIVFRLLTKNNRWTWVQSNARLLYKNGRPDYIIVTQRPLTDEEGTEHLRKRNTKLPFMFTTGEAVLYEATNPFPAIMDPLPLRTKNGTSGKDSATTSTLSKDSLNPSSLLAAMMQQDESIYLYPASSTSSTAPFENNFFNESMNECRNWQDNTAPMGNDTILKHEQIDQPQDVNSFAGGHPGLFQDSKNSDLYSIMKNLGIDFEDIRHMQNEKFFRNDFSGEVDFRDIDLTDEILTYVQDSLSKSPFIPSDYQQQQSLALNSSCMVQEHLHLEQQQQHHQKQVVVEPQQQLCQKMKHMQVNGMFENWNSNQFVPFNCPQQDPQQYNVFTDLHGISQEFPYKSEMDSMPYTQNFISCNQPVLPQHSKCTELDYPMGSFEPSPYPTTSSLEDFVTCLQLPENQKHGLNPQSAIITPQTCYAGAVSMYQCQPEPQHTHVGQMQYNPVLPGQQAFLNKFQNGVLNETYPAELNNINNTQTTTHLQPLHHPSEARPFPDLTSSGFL
Sequence of Peroxisome proliferator-activated receptor gamma (Homo sapiens) (P37231 whole entry, looked up): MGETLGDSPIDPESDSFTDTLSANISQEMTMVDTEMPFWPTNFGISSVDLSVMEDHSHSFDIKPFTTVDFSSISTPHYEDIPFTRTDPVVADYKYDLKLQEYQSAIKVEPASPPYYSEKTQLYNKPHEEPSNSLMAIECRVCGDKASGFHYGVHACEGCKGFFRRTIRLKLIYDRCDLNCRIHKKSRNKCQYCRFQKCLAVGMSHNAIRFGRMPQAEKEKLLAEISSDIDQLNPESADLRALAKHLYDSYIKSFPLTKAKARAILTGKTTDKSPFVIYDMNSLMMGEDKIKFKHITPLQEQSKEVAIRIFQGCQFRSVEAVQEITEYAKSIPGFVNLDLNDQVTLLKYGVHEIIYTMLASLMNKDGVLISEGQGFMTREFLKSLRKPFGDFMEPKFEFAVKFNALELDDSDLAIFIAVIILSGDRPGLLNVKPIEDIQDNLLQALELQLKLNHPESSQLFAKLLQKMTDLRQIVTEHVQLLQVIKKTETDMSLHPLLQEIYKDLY
Sequence of Peroxisome proliferator-activated receptor delta (Homo sapiens) (Q03181 whole entry, looked up): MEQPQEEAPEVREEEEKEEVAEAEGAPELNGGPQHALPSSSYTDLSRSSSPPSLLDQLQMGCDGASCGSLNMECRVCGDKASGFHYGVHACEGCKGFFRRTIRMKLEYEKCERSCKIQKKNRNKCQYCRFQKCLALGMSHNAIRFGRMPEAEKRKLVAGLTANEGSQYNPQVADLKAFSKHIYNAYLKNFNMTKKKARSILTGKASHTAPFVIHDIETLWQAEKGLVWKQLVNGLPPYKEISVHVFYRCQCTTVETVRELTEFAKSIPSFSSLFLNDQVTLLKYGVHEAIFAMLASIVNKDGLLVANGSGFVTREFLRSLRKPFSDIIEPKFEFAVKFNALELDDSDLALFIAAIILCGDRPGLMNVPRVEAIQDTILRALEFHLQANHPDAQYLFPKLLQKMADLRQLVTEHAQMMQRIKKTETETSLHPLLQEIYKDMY
Sequence of Bile acid receptor (Homo sapiens) (Q96RI1 whole entry, looked up): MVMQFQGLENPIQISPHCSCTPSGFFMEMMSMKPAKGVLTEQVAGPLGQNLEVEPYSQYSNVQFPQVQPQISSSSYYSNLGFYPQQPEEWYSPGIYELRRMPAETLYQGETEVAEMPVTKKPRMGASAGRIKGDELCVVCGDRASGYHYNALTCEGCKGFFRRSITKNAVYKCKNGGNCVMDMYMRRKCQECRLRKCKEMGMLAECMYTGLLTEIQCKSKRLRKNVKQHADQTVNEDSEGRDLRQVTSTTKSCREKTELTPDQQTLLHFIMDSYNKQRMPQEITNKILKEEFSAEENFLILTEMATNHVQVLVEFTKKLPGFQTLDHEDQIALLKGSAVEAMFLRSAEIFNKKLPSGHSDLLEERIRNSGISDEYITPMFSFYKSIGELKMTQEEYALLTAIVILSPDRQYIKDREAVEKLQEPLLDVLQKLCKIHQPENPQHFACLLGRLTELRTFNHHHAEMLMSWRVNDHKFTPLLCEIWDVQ

`CCCCOCCOCCSC#N`: the Potency entry in [1], in experiment [2], in experiment [3], in experiment [4], in experiment [5] and in [6] was “inactive” throughout. The Potency entry in experiment [7], in experiment [9], in [11], in experiment [13] and in [16] was “inactive” each time. Moreover, the molecule was classed as inactive in [8], in experiment [10], in experiment [12], in experiment [14] and in [15].
As for `Nc1cccc(N)c1`, the Potency entry in experiment [1], in experiment [3], in [17], in experiment [5], in experiment [6] and in experiment [7] was “inactive” in each case. The Potency entry in experiment [9], in [11], in [19], in experiment [13] and in experiment [16] was “inactive” throughout. The Potency in experiment [2] was 54.4 µM (active). The molecule was classed as inactive in experiment [8], in experiment [18], in experiment [20], in [14] and in experiment [15].
For `CC(=O)c1ccc(S(=O)(=O)NC(=O)NC2CCCCC2)cc1`, the Potency result in experiment [1], in [2], in [3], in [17], in [5] and in experiment [6] was “inactive” in each case. Further, the Potency result in [7], in experiment [9], in [11], in [19] and in experiment [16] was “inactive” each time. In addition, the outcome in experiment [8], in experiment [18], in experiment [10], in experiment [12], in experiment [20] and in experiment [14] was inactive. Also, the molecule was classed as inactive in [15].
With `CC(=O)OC/C=C(C)/C=C/C=C(C)/C=C/C1=C(C)CCCC1(C)C`, the Potency result in [1] is “inactive and 66.9 µM (active) and 61.1 µM (active)”; in experiment [6] it was 59.6 µM (active). For the same molecule, the Potency entry in [2], in experiment [3], in experiment [4], in experiment [5], in experiment [7] and in [11] was “inactive” each time. In addition, the Potency result in experiment [16] is “inactive”. Moreover, the call in experiment [8], in experiment [10], in experiment [12], in experiment [14] and in experiment [15] was inactive.
Regarding `OCCCc1ccccc1`, the Potency result in experiment [1], in [2], in [3], in experiment [17], in experiment [5] and in [6] was “inactive” throughout. Moreover, the Potency entry in [7], in [9], in [11], in experiment [13] and in experiment [16] was “inactive” each time. The outcome in [8], in experiment [18], in [10], in experiment [12], in experiment [14] and in [15] was inactive.
In the case of `CN/C(=C\[N+](=O)[O-])NCCSCc1ccc(CN(C)C)o1`, the Potency entry in [1], in experiment [2], in [3], in experiment [4], in [5] and in experiment [6] was “inactive” in each case. The Potency result in [7], in experiment [9], in [11] and in experiment [16] was “inactive” throughout. Further, the molecule was called inactive in experiment [8], in experiment [10], in experiment [12], in [14] and in experiment [15].
For the molecule `CCCCOCCOCCOC(C)=O`, the Potency result in experiment [1], in experiment [2], in experiment [3], in [17], in [5] and in experiment [6] was “inactive” in each case. The Potency result in experiment [7], in experiment [9], in experiment [11] and in [16] was “inactive” throughout. The outcome in [8], in [18], in experiment [10], in experiment [12], in experiment [14] and in [15] was inactive.
As to `CCCCCCCCOc1ccc(C(=O)c2ccccc2)c(O)c1`, the Potency result in experiment [1], in experiment [2], in experiment [3], in experiment [5], in experiment [7] and in experiment [9] was “inactive” in each case. Also, the Potency entry in experiment [11], in [19] and in experiment [16] was “inactive” in each case. Besides, the Potency result in experiment [6] was “inactive and 48.6 µM (active)”. Further, the molecule was called inactive in experiment [8], in experiment [18], in [10], in experiment [12], in experiment [20] and in [14]. The molecule was classed as inactive in [15].
